PubChem BioAssay AID1159580 (chemical genetic matrix, 2015)
In all, about 5,500 compounds went through this assay and about 2,000 (36%) were called active. Not shown: some 18% with an inconclusive outcome. No stated cut-off is given here; in the data, active means normalized growth mostly below about 0.91 (no sharp cut-off); inconclusive means no clear call, values can overlap the other calls; inactive means mostly above about 0.92. The list shows a part of the results.

Experiment: chemical genetic growth profiling, strain panel (AID 1159580);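 further: tested at 20 µM; growth read once vehicle control cultures reached saturation at 30 °C; 1 = growth at the plate median or of vehicle wells; lower values mean less growth of the strain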
Details: growth OD

Measured: normalized growth

CCNc1nc(Cl)nc(NCC)n1
inactive: S. cerevisiae deletion strains, locus YJR043C, strain POL32, hits give low values 0.939 | S. cerevisiae deletion strains, locus YJR075W, strain HOC1, hits give low values 0.998 | S. cerevisiae deletion strains, locus YKL009W, strain mrt4, hits give low values 1.01 | S. cerevisiae deletion strains, locus YKL068W, hits give low values 0.995 | S. cerevisiae deletion strains, locus YKL085W, strain MDH1 (second series), hits give low values 1 | S. cerevisiae deletion strains, locus YKL085W, strain MDH1, hits give low values 1 | S. cerevisiae deletion strains, locus YKL160W, strain elf1, hits give low values 1 | S. cerevisiae deletion strains, locus YKL190W, strain CNB1, hits give low values 1 | S. cerevisiae deletion strains, locus YKR001C, strain vps1, hits give low values 1.02 | S. cerevisiae deletion strains, locus YKR026C, strain gcn3, hits give low values 0.985 | S. cerevisiae deletion strains, locus YKR091W, strain srl3, hits give low values 0.996 | S. cerevisiae deletion strains, locus YLL001W, strain dnm1, hits give low values 1 | S. cerevisiae deletion strains, locus YLL026W, hits give low values 0.981 | S. cerevisiae deletion strains, locus YLL041C, strain sdh2, hits give low values 0.992 | S. cerevisiae deletion strains, locus YLR027C, strain aat2, hits give low values 0.977 | S. cerevisiae deletion strains, locus YLR039C, strain RIC1, hits give low values 1 | S. cerevisiae deletion strains, locus YLR058C, strain SHM2, hits give low values 0.999 | S. cerevisiae deletion strains, locus YLR102C, strain apc9, hits give low values 1.01 | S. cerevisiae deletion strains, locus YLR221C, strain rsa3, hits give low values 0.987 | S. cerevisiae deletion strains, locus YLR258W, strain gsy2, hits give low values 0.989 | S. cerevisiae deletion strains, locus YLR262C, strain YPT6 (second series), hits give low values 0.992 | S. cerevisiae deletion strains, locus YLR262C, strain YPT6, hits give low values 0.997 | S. cerevisiae deletion strains, locus YLR268W, strain sec22, hits give low values 1 | S. cerevisiae deletion strains, locus YLR320W, strain mms22, hits give low values 0.986 | S. cerevisiae deletion strains, locus YLR330W, strain CHS5, hits give low values 0.994 | S. cerevisiae deletion strains, locus YLR342W, strain FKS1 (second series), hits give low values 0.995 | S. cerevisiae deletion strains, locus YLR342W, strain FKS1, hits give low values 0.991 | S. cerevisiae deletion strains, locus YLR357W, strain rsc2, hits give low values 0.953 | S. cerevisiae deletion strains, locus YLR370C, strain arc18, hits give low values 1.02 | S. cerevisiae deletion strains, locus YLR371W, strain rom2, hits give low values 1 | S. cerevisiae deletion strains, locus YLR384C, strain iki3, hits give low values 0.976 | S. cerevisiae deletion strains, locus YLR418C, strain cdc73, hits give low values 0.985 | S. cerevisiae deletion strains, locus YML016C, strain PPZ1, hits give low values 1 | S. cerevisiae deletion strains, locus YML032C, strain rad52, hits give low values 1.01 | S. cerevisiae deletion strains, locus YML120C, strain ndi1, hits give low values 1.03 | S. cerevisiae deletion strains, locus YML124C, strain tub3, hits give low values 1.01 | S. cerevisiae deletion strains, locus YMR058W, strain fet3, hits give low values 0.999 | S. cerevisiae deletion strains, locus YMR078C, strain ctf18, hits give low values 1.01 | S. cerevisiae deletion strains, locus YMR125W, strain sto1, hits give low values 0.99 | S. cerevisiae deletion strains, locus YMR129W, hits give low values 0.997 | S. cerevisiae deletion strains, locus YMR205C, strain PFK2, hits give low values 0.997 | S. cerevisiae deletion strains, locus YMR223W, strain ubp8, hits give low values 1.01 | S. cerevisiae deletion strains, locus YMR231W, strain pep5, hits give low values 0.995 | S. cerevisiae deletion strains, locus YMR263W, strain SAP30, hits give low values 1.01 | S. cerevisiae deletion strains, locus YMR307W, strain GAS1, hits give low values 1.06 | S. cerevisiae deletion strains, locus YNL067W, strain RPL9B, hits give low values 0.988 | S. cerevisiae deletion strains, locus YNL071W, strain lat1, hits give low values 0.998 | S. cerevisiae deletion strains, locus YNL128W, strain TEP1, hits give low values 0.997 | S. cerevisiae deletion strains, locus YNL153C, strain GIM3, hits give low values 0.985 | S. cerevisiae deletion strains, locus YNL209W, strain ssb2, hits give low values 0.992 | S. cerevisiae deletion strains, locus YNL233W, strain BNI4, hits give low values 1.01 | S. cerevisiae deletion strains, locus YNL248C, strain rpa49, hits give low values 0.989 | S. cerevisiae deletion strains, locus YNL250W, strain rad50, hits give low values 1.01 | S. cerevisiae deletion strains, locus YNL271C, strain bni1, hits give low values 1.01 | S. cerevisiae deletion strains, locus YNL298W, strain CLA4, hits give low values 1.02 | S. cerevisiae deletion strains, locus YNL307C, strain MCK1, hits give low values 1.01 | S. cerevisiae deletion strains, locus YNL322C, strain KRE1 (second series), hits give low values 0.997 | S. cerevisiae deletion strains, locus YNL322C, strain KRE1, hits give low values 0.996 | S. cerevisiae deletion strains, locus YNR049C, strain mso1, hits give low values 0.988 | S. cerevisiae deletion strains, locus YNR052C, strain pop2, hits give low values 1.02 | S. cerevisiae deletion strains, locus YOL006C, strain TOP1, hits give low values 1.04 | S. cerevisiae deletion strains, locus YOL012C, strain htz1 1.15 | S. cerevisiae deletion strains, locus YOL147C, strain pex11, hits give low values 1.01 | S. cerevisiae deletion strains, locus YOR001W, strain rrp6, hits give low values 0.982 | S. cerevisiae deletion strains, locus YOR061W, strain CKA2, hits give low values 0.994 | S. cerevisiae deletion strains, locus YOR069W, strain VPS5, hits give low values 1 | S. cerevisiae deletion strains, locus YOR070C, strain gyp1, hits give low values 0.983 | S. cerevisiae deletion strains, locus YOR080W, strain dia2, hits give low values 0.998 | S. cerevisiae deletion strains, locus YOR083W, strain WHI5, hits give low values 1.01 | S. cerevisiae deletion strains, locus YOR106W, strain vam3, hits give low values 1.01 | S. cerevisiae deletion strains, locus YOR136W, strain idh2, hits give low values 1 | S. cerevisiae deletion strains, locus YOR144C, strain elg1, hits give low values 1 | S. cerevisiae deletion strains, locus YOR184W, strain ser1, hits give low values 1.02 | S. cerevisiae deletion strains, locus YOR265W, strain rbl2, hits give low values 0.979 | S. cerevisiae deletion strains, locus YOR270C, strain vph1, hits give low values 1.02 | S. cerevisiae deletion strains, locus YOR290C, strain snf2, hits give low values 1.02 | S. cerevisiae deletion strains, locus YOR316C, strain cot1, hits give low values 1 | S. cerevisiae deletion strains, locus YPL051W, strain arl3, hits give low values 0.987 | S. cerevisiae deletion strains, locus YPL055C, strain LGE1, hits give low values 0.992 | S. cerevisiae deletion strains, locus YPL078C, strain atp4, hits give low values 1.03 | S. cerevisiae deletion strains, locus YPL106C, strain sse1, hits give low values 0.987 | S. cerevisiae deletion strains, locus YPL240C, strain hsp82, hits give low values 0.999 | S. cerevisiae deletion strains, locus YPL241C, strain CIN2, hits give low values 0.995 | S. cerevisiae deletion strains, locus YPR119W, strain clb2, hits give low values 0.998 | S. cerevisiae deletion strains, locus YPR141C, strain kar3, hits give low values 1 | S. cerevisiae deletion strains, locus YPR163C, strain tif3, hits give low values 1 | S. cerevisiae deletion strains, locus YPR167C, strain met16, hits give low values 0.996 | S. cerevisiae deletion strains, strain wtn01, hits give low values 1.01 | S. cerevisiae strains, strain wild type, hits give low values 0.997
